Results on 39 compounds are retold here after PubChem BioAssay (EPA / NIEHS).

The source made the active and inactive calls. How the source made its calls: active means hit-call score of the fitted dose curve at least 0.9, where 1 is the maximum; inactive means score below 0.9.

Chain of Aryl hydrocarbon receptor (Homo sapiens) (P35869 whole entry, looked up): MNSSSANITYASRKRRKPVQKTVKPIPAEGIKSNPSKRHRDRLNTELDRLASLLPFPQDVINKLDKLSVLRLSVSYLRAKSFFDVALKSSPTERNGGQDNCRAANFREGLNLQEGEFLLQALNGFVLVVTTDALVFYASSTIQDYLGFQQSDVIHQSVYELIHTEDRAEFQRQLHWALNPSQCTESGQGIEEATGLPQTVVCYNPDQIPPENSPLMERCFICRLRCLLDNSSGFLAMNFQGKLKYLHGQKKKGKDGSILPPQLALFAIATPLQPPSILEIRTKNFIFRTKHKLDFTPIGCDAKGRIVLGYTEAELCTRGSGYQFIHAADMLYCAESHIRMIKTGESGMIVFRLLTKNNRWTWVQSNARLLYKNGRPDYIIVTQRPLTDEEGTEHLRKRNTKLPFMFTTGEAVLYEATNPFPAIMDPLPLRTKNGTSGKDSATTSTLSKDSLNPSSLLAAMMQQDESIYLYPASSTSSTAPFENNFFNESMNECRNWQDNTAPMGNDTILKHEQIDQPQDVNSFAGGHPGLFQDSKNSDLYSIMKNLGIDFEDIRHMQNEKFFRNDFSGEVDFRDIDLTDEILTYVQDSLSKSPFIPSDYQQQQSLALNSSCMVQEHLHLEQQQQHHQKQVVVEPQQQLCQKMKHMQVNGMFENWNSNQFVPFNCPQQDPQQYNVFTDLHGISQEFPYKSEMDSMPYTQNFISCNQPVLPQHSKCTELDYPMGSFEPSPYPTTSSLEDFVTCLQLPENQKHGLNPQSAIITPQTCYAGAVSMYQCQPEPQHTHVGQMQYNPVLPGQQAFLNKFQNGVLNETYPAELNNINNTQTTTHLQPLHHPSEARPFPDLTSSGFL

System in one assay: not listed separately
The experiment in a line: ATG_DR4_LXR_CIS: Attagene CIS-FACTORIAL HepG2 Assay for human Liver X Receptor (LXR), DR4 submotif (AID 2282929). Conditions: HepG2 Attagene DR4 cis-reporter, mRNA transcription; actives raise or lower the signal. The method, boiled down:
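After transient transfection with multiplexed cis-promoter reporter units, HepG2 cells received test chemicals for 24 h. Reporter mRNA induction, detected by fluorescence after RT-PCR and capillary electrophoresis, was scored relative to DMSO.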
With `Clc1cnc(Oc2ccc(Oc3ncc(Cl)cc3Cl)cc2)c(Cl)c1`, the compound was classed as inactive.

As usually defined, the AC50 is the midpoint of the concentration-response curve, whichever way the signal moves. Turning to `CCOP(=S)(OCC)OP(=S)(OCC)OCC`, the AC50 is 29.5 µM (active).

As for `CCCCCCCCBr`, the compound was classed as inactive.

For the compound `CC1(C)COP(Oc2ccccc2)OC1`, the call was inactive.

In the case of `Cc1ccc(CCl)cc1`, the compound was classed as inactive.

As to `Cc1c([N+](=O)[O-])c(C)c([N+](=O)[O-])c(C(C)(C)C)c1[N+](=O)[O-]`, the AC50 was 60.7 µM (active).

As for `CC(C)N(C(=O)CCl)c1ccccc1`, the AC50 was 8.6 µM (active).

Consider `Brc1ccc(Oc2c(Br)cc(Br)cc2Br)c(Br)c1`, for which the compound was called inactive.

As for `O=NN1CCCCCCC1`, the compound was classed as inactive.

Take `CC[N+](CC)(CC)CC`: the call was inactive.

As for `O=NN1CCCCCC1`, the result was inactive.

With `COC(=O)Nc1cccc(OC(=O)Nc2cccc(C)c2)c1`, the compound was called inactive.

As for `COP(=S)(OC)Oc1cc(Cl)c(I)cc1Cl`, the AC50 was 46.6 µM (active).

As to `Cc1cc(Cl)ccc1OCCCC(=O)O`, the result was inactive.

The next assay has as its target Aryl hydrocarbon receptor (Homo sapiens) (UniProt P35869). The experiment in a line: ATG_Ahr_CIS: Attagene CIS-FACTORIAL HepG2 Assay for human Aryl Hydrocarbon Receptor (Ahr) (AID 2282930). Conditions: HepG2 AhR cis-factorial reporter transcription; actives raise or lower the signal. A digest of the protocol: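 HepG2 cells transiently transfected with cis-element-driven multiplexed reporter units; endogenous AhR activity read as reporter mRNA 24 h after dosing, via RT-PCR, 6-FAM labelling, HpaI digestion and capillary electrophoresis. Bidirectional fit relative to DMSO.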
With `OC[C@@H](O)[C@H]1O[C@@H]2O[C@H](C(Cl)(Cl)Cl)O[C@@H]2[C@H]1O`, the call was inactive.

As for `O=C(Cc1ccccc1)OCCc1ccccc1`, the result was inactive.

In the case of `CCC[N+](CCC)(CCC)CCC`, the compound was called inactive.

Consider `N#Cc1ccccc1Cl`, for which the call was inactive.

Turning to `Cc1cc(C(C)(C)c2ccc(O)c(C)c2)ccc1O`, the AC50 was 89 µM (active).

In the case of `C#CCO`, the call was inactive.

Consider `O=NN1CCOCC1`, for which the outcome was inactive.

For `CCCSP(=S)(OCC)Oc1ccc(Cl)cc1Cl` (stereo not drawn), the result was inactive.

Consider `COCCl`, for which the outcome was inactive.

For `CNC(=O)O/N=C/C(C)(C)S(C)(=O)=O`, the compound was called inactive.

As for `c1cc[c]([Sb]([c]2ccccc2)[c]2ccccc2)cc1`, the compound was called inactive.

For the compound `CN(N=O)C(N)=O`, the result was inactive.

Consider `CCC[CH2][Sn]([CH2]CCC)([CH2]CCC)[CH2]CCC`, for which the result was inactive.

In the case of `CC(c1ccccc1)(c1ccc(O)cc1)c1ccc(O)cc1`, the outcome was inactive.

For the compound `C[CH2][Hg][S]c1ccccc1C(=O)O`, the outcome was inactive.

On to `O=C(Nc1ccc(Br)cc1)c1cc(Br)cc(Br)c1O`, for which the concentration at half-maximal activity (AC50) was 0.63 µM (active).

In the case of `COC(F)(C(F)(F)C(F)(F)F)C(F)(C(F)(F)F)C(F)(F)F` (stereo not drawn), the outcome was inactive.

As for `Clc1cccc(Cl)c1`, the call was inactive.

Take `CC1CC(=O)O1` (stereo not drawn): the call was inactive.

For the compound `CCCCCCCCCCCCBr`, the call was inactive.

`Cc1ccc2nc3sc(=O)sc3nc2c1`: the call was inactive.

Turning to `ClCCCCl`, the compound was called inactive.

Turning to `Brc1c(Br)c(Br)c(Oc2c(Br)c(Br)c(Br)c(Br)c2Br)c(Br)c1Br`, the result was inactive.

As for `Clc1cccc(Cl)c1Cl`, the compound was called inactive.

Take `CC(C)(c1ccc(O)c(-c2ccccc2)c1)c1ccc(O)c(-c2ccccc2)c1`: the compound was called inactive.

On to `Clc1cnc(Oc2ccc(Oc3ncc(Cl)cc3Cl)cc2)c(Cl)c1`, for which the AC50 is 5.93 µM (active).

Consider `CCOP(=S)(OCC)OP(=S)(OCC)OCC`, for which the result was inactive.

Regarding `CCCCCCCCBr`, the compound was classed as inactive.

For `CC1(C)COP(Oc2ccccc2)OC1`, the result was inactive.

With `Cc1ccc(CCl)cc1`, the outcome was inactive.

With `Cc1c([N+](=O)[O-])c(C)c([N+](=O)[O-])c(C(C)(C)C)c1[N+](=O)[O-]`, the call was inactive.

Take `CC(C)N(C(=O)CCl)c1ccccc1`: the result was inactive.

Turning to `Brc1ccc(Oc2c(Br)cc(Br)cc2Br)c(Br)c1`, the compound was classed as inactive.

Take `O=NN1CCCCCCC1`: the compound was called inactive.

Regarding `CC[N+](CC)(CC)CC`, the compound was classed as inactive.

On to `O=NN1CCCCCC1`, for which the compound was called inactive.

With `COC(=O)Nc1cccc(OC(=O)Nc2cccc(C)c2)c1`, the compound was classed as inactive.

As for `COP(=S)(OC)Oc1cc(Cl)c(I)cc1Cl`, the outcome was inactive.

With `Cc1cc(Cl)ccc1OCCCC(=O)O`, the outcome was inactive.
